From PubChem BioAssay
Sampled rows, rich in hits. Any-hit rate of the full collection: about 2.6%.
TLR9-MyD88 block: inhibitors of human TLR9-MyD88 binding. CHO BLA complementation TLR9-MyD88, CCF4 FRET ratio. inhibition, % at 4.98 µM. 340,000 tested, 0.21% active. AID 504734;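 active = inhibition above the mean over all tested compounds plus 3 SD, cut at about 21% in these data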;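 note: 0% = DMSO only wells and 100% = clavulanate BLA inhibitor control wells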
Exocytosis inh: lytic granule exocytosis inhibition; TALL-104 LAMP-1 surface exposure, flow cytometry; cells stimulated with thapsigargin and PMA; inhibition, % at 10 µM; 360,000 tested, 0.66% active;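 active = inhibition above about 55%, limit read from the data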
NOD2-RIPK2 inh: NOD2-RIPK2 protein interaction inhibition | O43353 | CHO BLA complementation NOD2-RIPK2, CCF4 ratio | inhibition, % at 4.98 µM | 360,000 tested, 0.38% active | AID 624267; in the data active = inhibition above about 21%;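 note: 0% = vehicle only and 100% = reference blocker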
ABHD5 PLIN5 PPI: blocks binding of human ABHD5 to perilipin-5; inhibition, % at 4 µM; Split G. princeps luciferase complementation, luminescence, 4 h; AID 602281; 360,000 tested, 0.78% active; Q00G26+Q8WTS1;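 active = inhibition above the mean inhibition across every tested compound plus 3 SD, cut at about 22% in these data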;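 note: 0% = DMSO only wells and the 100% control is not disclosed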
PRMT1 FP inh: inhibitors of human PRMT1. AID 652257. 370,000 tested, 1.3% active. inhibition, % at 2.79 µM. recombinant PRMT1, activity-based probe fluorescence polarization. Q99873;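 active = inhibition above about 21% made by adding two undisclosed values, limit read from the data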
TLR4-MyD88 BLA: inhibitors of human TLR4-MyD88 binding; O00206+Q99836; HeLa CL3-4 TLR4/MyD88 BLA complementation, FRET ratio; inhibition, % at 8.4 µM; 200,000 tested, 0.18% active; in the data active = inhibition above about 25%;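 note: 0% = vehicle and 100% = reference inhibitor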
Target sequence (O00206 whole entry, looked up): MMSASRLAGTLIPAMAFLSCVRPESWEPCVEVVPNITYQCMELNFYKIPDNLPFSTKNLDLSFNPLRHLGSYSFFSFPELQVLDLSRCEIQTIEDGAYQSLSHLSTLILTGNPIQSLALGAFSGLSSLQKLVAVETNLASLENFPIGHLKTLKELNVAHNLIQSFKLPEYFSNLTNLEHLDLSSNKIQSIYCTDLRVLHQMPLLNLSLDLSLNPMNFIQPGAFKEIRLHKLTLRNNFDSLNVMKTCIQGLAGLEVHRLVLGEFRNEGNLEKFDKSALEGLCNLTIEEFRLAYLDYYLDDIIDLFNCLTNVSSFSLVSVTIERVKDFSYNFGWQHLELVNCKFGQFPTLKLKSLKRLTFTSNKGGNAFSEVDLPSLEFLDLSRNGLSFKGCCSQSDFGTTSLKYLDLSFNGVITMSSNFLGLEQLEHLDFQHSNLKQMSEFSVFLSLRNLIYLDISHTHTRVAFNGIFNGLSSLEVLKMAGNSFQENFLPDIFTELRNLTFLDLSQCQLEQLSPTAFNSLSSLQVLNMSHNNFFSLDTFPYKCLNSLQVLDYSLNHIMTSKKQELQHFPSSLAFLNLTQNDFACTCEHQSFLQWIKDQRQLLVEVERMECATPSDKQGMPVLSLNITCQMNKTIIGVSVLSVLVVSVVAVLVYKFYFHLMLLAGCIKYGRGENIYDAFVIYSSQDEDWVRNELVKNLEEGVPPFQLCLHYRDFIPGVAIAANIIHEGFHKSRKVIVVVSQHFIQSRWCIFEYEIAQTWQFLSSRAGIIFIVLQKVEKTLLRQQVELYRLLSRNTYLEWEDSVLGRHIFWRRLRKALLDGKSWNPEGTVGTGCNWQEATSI
Target sequence (Q99836 whole entry, looked up): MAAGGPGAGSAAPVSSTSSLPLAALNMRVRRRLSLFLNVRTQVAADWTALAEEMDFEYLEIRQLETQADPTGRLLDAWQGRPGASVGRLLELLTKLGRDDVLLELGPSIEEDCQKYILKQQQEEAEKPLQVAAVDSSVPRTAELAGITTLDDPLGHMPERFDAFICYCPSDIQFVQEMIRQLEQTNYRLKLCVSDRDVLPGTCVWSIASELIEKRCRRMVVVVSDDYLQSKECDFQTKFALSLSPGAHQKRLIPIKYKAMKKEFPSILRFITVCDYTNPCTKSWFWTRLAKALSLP
Exocytosis CP01: lytic granule exocytosis inhibition; inhibition, % at 10 µM; AID 651954; 1,500 tested, 11% active; shares compounds with Exocytosis inh; TALL-104 cells, LAMP-1 externalization, flow cytometry; stimulated with PMA plus thapsigargin; in the data active = inhibition above about 60%;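 note: 0% = stimulated vehicle wells and 100% = unstimulated wells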
Numbers without * were called inactive; ? = inconclusive; . = not tested or not shown.

SMILES	TLR9-MyD88 block	Exocytosis inh	NOD2-RIPK2 inh	ABHD5 PLIN5 PPI	PRMT1 FP inh	TLR4-MyD88 BLA	Exocytosis CP01
COc1ccccc1C(=O)N1CCN(C(=O)[C@H](CCc2ccccc2)NC(=O)[C@H]2O[C@@H](n3cnc4c(N)ncnc43)[C@H](O)[C@@H]2O)CC1	.	.	.	.	0.1	.	.
O=C(NCc1ccccc1)c1onc(CSc2ccccc2)c1C(=O)NCC1CC1	-7.7	1.4	4.7	-14.8	0.7	.	.
CCC(=NNS(=O)(=O)c1ccc(C)cc1)c1ccc(OC)c(C)c1	-2.1	-1.9	-15.4	-1.8	3.0	.	.
COc1ccc(C(=O)NCCNc2nc3c(C)cccc3cc2C#N)cc1	-12.9	7.8	-1.0	-1.9	1.6	.	.
CCOC(=O)C1(CCc2ccccc2)CCN(Cc2cc(OC)c(OC)cc2OC)CC1	-7.3	63.6*	-4.3	4.2	5.5	.	-2.1
N#Cc1ccc2nc(-c3ccc(CN4CCC(n5cc(-c6ccccc6)[nH]c5=O)CC4)cc3)c(-c3ccccc3)nc2c1	.	.	.	.	3.7	.	.
COC(=O)c1cn(C(=O)c2ccc(OC)cc2)c2ccccc12	10.4	70.2*	10.0	-1.8	4.2	.	-12.9
O=C(N[C@H](C(=O)N1CCC[C@H]1C(=O)NCc1ccccc1)C1CCCCC1)c1ccccc1	.	.	.	.	0.7	.	.
CCOC(=O)c1cc(C(=O)c2cccs2)n2ccc(C(C)=O)cc12	-0.3	97.0*	-4.9	0.7	-0.1	5.2	-2.3
CCOC(=O)C1(Cc2cccc(Cl)c2)CCCN(C(=O)c2c(CC)noc2C)C1 (stereo not given)	0.9	59.2*	0.9	1.9	-5.2	.	-4.5
CCOC(=O)C1(CCOc2ccccc2)CCN(Cc2cccc(F)c2)CC1	-0.1	63.6*	-7.6	-1.9	-1.3	.	-12.5
O=C(NCc1ccccc1)C1(c2ccccc2)CCN(S(=O)(=O)c2ccccc2)CC1	5.0	62.7*	-5.3	-5.2	-2.5	-8.1	-3.3
CCCCCCCCCCOC(=O)Cn1c(COc2ccc(Cl)cc2)[n+](C)c2ccccc21	6.8	34.9	17.8	10.1	4.8	.	.
Cc1ccc(Cn2cc(COC(=O)NCCc3c[nH]c4ccccc34)nn2)cc1	.	.	.	.	3.9	.	.
COc1ccc(Cl)cc1-c1cc(C(=O)NCc2ccc(C(F)(F)F)cc2)[nH]n1	.	86.4*	5.5	-5.6	-2.1	.	31.7
O=C1c2ccccc2C(=O)N1CC(O)COc1cccc2ccccc12 (stereo not given)	.	1.0	3.0	10.1	-1.9	.	.
CCCCN(CC(O)COc1cccc(C)c1)CC(O)COc1cccc(C)c1 (stereo not given)	-11.1	82.8*	7.5	1.0	-0.7	.	-4.3
CC(Sc1nc(N)cc(=O)[nH]1)C(=O)Nc1cccc(Cl)c1 (stereo not given)	9.9	-1.1	-12.7	3.6	1.8	3.8	.
Cc1ccccc1CC1CCN(CCCNC(=O)Nc2ccccc2)CC1	-4.0	63.2*	4.7	-1.0	-5.0	.	-13.1
COc1cc(C(C)=O)ccc1OCC(=O)N1CCC(Cc2ccccc2)CC1	4.4	?	0.4	0.6	-3.6	.	.
CCOC(=O)C1(CCOc2ccccc2)CCN(Cc2ccc(OCC)c(CO)c2)CC1	7.5	81.2*	4.0	2.7	-4.2	.	-12.1
COc1cc(NC(=O)C2CCCN(S(=O)(=O)c3ccc(Cl)s3)C2)cc(OC)c1 (stereo not given)	.	.	.	.	0.9	.	.
CCCCCc1c(-c2ccccc2OC)ncn1CCc1ccccc1OC	.	67.7*	13.9	4.2	1.7	.	38.5
O=C(NCc1ccccc1Cl)c1ccncc1	1.6	65.6*	1.8	6.5	-0.2	.	-4.1
Cn1c(SCc2cccc(C#N)c2)nc2ccccc2c1=O	-6.0	70.7*	7.2	2.9	-2.1	.	-4.0
SMILES	TLR9-MyD88 block	Exocytosis inh	NOD2-RIPK2 inh	ABHD5 PLIN5 PPI	PRMT1 FP inh	TLR4-MyD88 BLA	Exocytosis CP01
COCCCNC(=O)C[C@H]1C[C@@]2(C(=O)OC)C(=C[C@H](COCc3ccccc3)O[C@@H]2C)N(CCC2=CCCCC2)C1=O	.	.	.	.	-7.0	.	.
Cc1ccccc1C(=O)N[C@H](C(=O)N1CCC[C@H]1C(=O)NCCc1ccccc1Cl)c1ccccc1	.	.	.	.	1.3	.	.
O=C(CNC(=O)c1ccco1)OCC(=O)c1ccc(Cl)cc1	0.3	2.5	8.9	2.2	-3.0	-0.2	.
S=C(Nc1ccccc1)N1CCc2ccccc21	7.2	-5.2	4.5	-4.0	0.7	.	.
COc1ccc(CCNC(=O)C23CN(Cc4ccccc4)CC2C(c2ccc([N+](=O)[O-])cc2)=NO3)cc1 (stereo not given)	-5.1	60.4*	1.0	-0.3	-0.8	-6.3	-12.3
CCOC(=O)Cn1c(COc2ccccc2OC)[n+](C)c2ccccc21	.	-4.5	-11.6	2.2	1.9	.	.
O=C1CN(c2ccccc2F)C(=O)CN1c1ccccc1F	1.3	-1.2	-0.1	-1.0	-1.1	-9.4	.
Fc1cccc(-c2cncc(N3CCN(CCN4CCCC4)CC3)n2)c1	.	59.1*	-1.4	8.3	0.3	.	-9.4
O=C(c1ccco1)N(CCC(c1ccccc1)c1ccco1)Cc1ccc(F)cc1 (stereo not given)	-1.6	59.0*	-7.2	8.8	.	8.3	-11.1
COc1cccc(O)c1CN1CCC(C(=O)Nc2ccc(-c3cccc(C)c3)cc2)CC1	-8.4	66.2*	-2.6	7.5	-3.1	.	13.9
CN(C)c1ccc(/C=N/n2c(C3CCCCC3)n[nH]c2=S)cc1	3.1	17.2	3.2	1.5	5.3	.	.
Cc1ccc(C)c(NC(=O)COC(=O)c2cc(=O)c3ccccc3o2)c1	-10.9	73.3*	1.9	-2.5	.	.	-11.9
COc1ccc(C2CC(=O)C(c3ccc(Br)cc3)=CN2Cc2ccccc2)cc1 (stereo not given)	.	.	.	.	-2.0	.	.
CC(NC(=O)C(C)N1c2cccc3cccc(c23)S1(=O)=O)c1ccccc1 (stereo not given)	-7.2	81.9*	3.6	-3.0	5.7	.	-6.4
Clc1ccccc1C1Nc2cccc3cccc(c23)N1	-3.1	7.8	-15.3	1.5	19.2	.	.
CCOC(=O)c1ccc(NC(=O)Nc2ccc(Cl)cn2)cc1	0.0	-1.9	-7.5	-0.5	0.1	-5.9	.
O=C(C1CCN(S(=O)(=O)c2ccccc2F)CC1)N1CCN(Cc2ccc3c(c2)OCO3)CC1	-4.9	-2.8	0.7	-4.6	-0.9	.	.
O=C(CNC1CCCCC1)Nc1ccc(S(=O)(=O)N2CCCCC2)cc1	-4.1	78.0*	-7.0	-0.9	-0.2	.	21.1
O=S1(=O)c2ccc(N3CCC[C@@H]3CO)cc2O[C@@H]2CCN1C2	.	.	.	.	2.9	.	.
Clc1cccc(C2Nc3cccc4cccc(c34)N2)c1Cl	-0.2	93.2*	-4.0	-3.6	16.5	.	-2.0
